Source: PubChem BioAssay
PPC-1+TRAIL kill – compounds killing PPC-1 cancer cells with TRAIL present, primary screen, TRAIL potentiator project, ATPLite luminescence, uHTS; PPC-1 cells + TRAIL, ATPLite viability luminescence; cell killing (% activity), % at 4 µM or 5 µM; 220,000 tested, 0.41% active;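 active means cell killing above 50% in the first pass at 4 µM, then a duplicate retest at 5 µM averaging 50% or more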;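 further: plate controls were cells with TRAIL plus DMSO for no effect and medium-only wells lacking cells for full effect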
CF NFkB block – inhibitors of PAF-induced NF-kB signaling, primary screen, cell-based, GFP fluorescence, uHTS; inhibition, % at 5 µM; AID 588850, 2011; 360,000 tested, 0.86% active; KKLEB NF-kB-GFP reporter, GFP fluorescence overnight;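 active means at least 50% inhibition at 5 µM, scaled per plate between neutral and stimulator controls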;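 further: PAF is a Pseudomonas aeruginosa culture filtrate used as stimulus; plate controls were PAF-stimulated DMSO wells for no effect and unstimulated DMSO wells for full effect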
hiPSC survival – enhancers of single-cell hiPSC survival, primary screen, ATPlite luminescence | 100% = ROCK inhibitor wells, 0% = DMSO | AID 602274, 2012 | 360,000 tested, 0.044% active | survival enhancement, % at 20 µM; in the data active means survival enhancement above about 18%;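 further: cells exposed to compounds for 16 hours before the ATP read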
HIF-2a inh – HIF-2a reporter inhibitors, primary screen, luminescence, 786-0 RCC cells. 786-0 RCC cells HIF-2a reporter, luciferase luminescence, overnight. inhibition, % at 18.8 µM. 360,000 tested, 0.72% active;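 active means inhibition of the luminescence signal of 40% or more relative to plate controls, in a single-dose primary screen at 18.75 µM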
C8 TRAIL sens – viability loss with TRAIL in NB7+C8 cells, primary screen, TRAIL sensitizer project, cell-based, ATPlite luminescence. inhibition (viability loss, TRAIL sensitization), % at 10 µM. 360,000 tested, 1% active;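 active means compounds causing at least 50% loss of cell viability in the single-dose screen, relative to plate controls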
KKLEB cytotox – cytotoxicity in KKLEB CF airway cells, primary screen, cytotoxicity control for CF NF-kB inhibitor project, cell-based, uHTS, fluorescence assay plates. activity change (cytotoxicity), % at 5 µM. AID 602141, 2011. 360,000 tested, 0.36% active. KKLEB CF airway cells viability, ATPlite luminescence, overnight; stronger effect = lower value; cells stimulated with P. aeruginosa culture filtrate;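 active means corrected activity change at or below -50% at 5 µM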
CF NFkB conf – inhibitors of PAF-induced NF-kB signaling, retest, confirmation, cell-based, GFP fluorescence, single concentration | shares compounds with CF NFkB block | KKLEB CF airway cells, overnight | inhibition, % at 5 µM | 1,300 tested, 64% active; in the data active means inhibition above about 40%;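 further: stimulus PAF is a Pseudomonas aeruginosa filtrate and not platelet activating factor; plate controls were DMSO wells with stimulus for no effect and unstimulated DMSO wells for full effect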
* marks the source's active call; other numbers are inactive results; · = no result given. This is a sample that favours compounds with a hit; in the whole collection about 2.2% have one here.

SMILES | PPC-1+TRAIL kill | CF NFkB block | hiPSC survival | HIF-2a inh | C8 TRAIL sens | KKLEB cytotox | CF NFkB conf
COc1ccccc1C(=O)Nc1ccccc1SC(=O)c1ccccc1OC | · | 51.3* | -0.1 | -98.4 | 35.8 | 2.1 | 39.3
O=C(/C=C/c1ccccc1[N+](=O)[O-])N1CCOCC1 | · | 69.7* | -0.6 | 18.8 | -11.9 | -43.8 | -1.9
CCOc1ccccc1C(=O)NCC(=O)N1CCN(Cc2ccc3c(c2)OCO3)CC1 | · | 74.2* | -0.4 | 0.2 | 6.9 | -14.0 | 31.3
CCOc1nc2ccccc2cc1C=O | -1.4 | 23.4 | 0.3 | 6.5 | -2.5 | -14.9 | ·
O=C(COC(=O)c1ccc[nH]c1=O)Nc1cc(S(=O)(=O)N2CCCCC2)ccc1Cl | -35.0 | 3.0 | 0.9 | 18.5 | -9.0 | 7.7 | ·
CC(=O)Nc1ccc(-c2cn3ccsc3n2)cc1 | 33.6 | -11.7 | -5.2 | -145.8 | 36.4 | 0.3 | ·
C=CCC[C@@H](CCCCC)OC(=O)/C=C/[C@H](O)[C@@H](O)C[C@H](O)CC=C | · | · | -0.3 | 5.9 | 10.0 | · | ·
COCCOc1ccc(C(F)(F)F)cc1NC(=O)COC(=O)c1cc([N+](=O)[O-])ccc1N1CCOCC1 | · | 2.3 | 0.0 | 13.3 | 6.6 | -13.7 | ·
CCN1CCN(Cc2ccc(NC(=O)c3ccc(C)c(NC(=O)c4ccno4)c3)cc2C(F)(F)F)CC1 | 14.8 | 56.1* | -1.5 | 12.1 | 22.7 | -3.9 | 69.3*
O=c1[nH]nc(Sc2ncnc3sccc23)n1CCc1ccccc1 | -23.4 | 53.6* | -3.7 | 28.9 | 18.7 | -20.8 | 45.0*
C=C1C(=O)[C@]23C[C@H]1CCC2[C@]1(C)C(=O)CC[C@@](C)(C(=O)O)C1C[C@@H]3O (some centres not stated) | · | 70.7* | -1.4 | 13.3 | 18.0 | -13.2 | 85.8*
CCOC(=O)c1c(-c2ccc(C)cc2)csc1NC(=O)c1ccc(N2C(=O)CCC2=O)cc1 | 6.1 | 57.7* | 1.0 | 9.9 | -10.0 | -40.9 | 55.4*
Cc1cc(NC(=O)CN(C)CC(=O)Nc2ccc(Cl)cc2)no1 | · | -4.4 | 0.0 | 0.6 | -9.4 | 6.9 | ·
COc1ccc(-c2csc3ncnc(NCCN4CCOCC4)c23)cc1 | -4.5 | 55.5* | -1.0 | 32.6 | 12.9 | -17.0 | 81.6*
COCC1OC(OC(C)C(O)c2cnc3nc(N)[nH]c(=O)c3n2)C(O)C(OC)C1O (configuration not stated) | · | 0.8 | -1.3 | 11.4 | 3.1 | -10.9 | ·
C=CC[C@]12CC=CC(=O)[C@@]1(O)O[C@H](c1ccc(OC)c(OC)c1)[C@H]2C | · | 62.2* | -5.5 | 37.5 | 9.6 | -19.4 | 57.9*
CC(C)CC(=O)c1c[nH]c(C(=O)N2CCN(Cc3ccccc3)CC2)c1 | 7.0 | -3.7 | -0.4 | 17.2 | -8.4 | 11.2 | ·
Cc1cc(=O)[nH]c(N/N=C/c2ccccc2C(F)(F)F)n1 | 18.0 | 22.0 | 1.0 | -1.2 | 1.7 | -2.5 | ·
O=C(Nc1ccc(Cl)c(Cl)c1)Nc1ccon1 | · | 53.7* | -0.3 | -51.3 | 25.4 | -11.9 | 40.4*
O=C(O)c1ccc(CNC(=O)c2ccc3c(c2)C(=O)N(Cc2cccnc2)C3=O)cc1 | · | -1.1 | -0.4 | 0.0 | 1.6 | 14.3 | ·
O=C(Nc1ccc(Cc2ccncc2)cc1)c1cccc([N+](=O)[O-])c1 | 2.2 | -10.7 | 2.2 | -94.3 | -6.3 | -4.2 | ·
Cc1nc2ccc(NC(=O)CSc3ccccc3)cc2s1 | · | 16.9 | 0.3 | -297.6 | 17.7 | 1.0 | ·
COC(=O)c1c(-c2c(Cl)cccc2Cl)noc1C(=O)NN | -3.9 | -6.8 | -0.3 | 19.1 | -32.5 | -2.1 | ·
O=C(Nc1nc(-c2cc3ccccc3o2)cs1)c1ccc(S(=O)(=O)N2CCCC2)cc1 | 11.1 | 11.5 | -0.5 | -37.0 | 38.3 | -15.7 | ·
CCN(CC)S(=O)(=O)c1cccc(C(=O)Nc2cc(C)nn2-c2ccccc2)c1 | 33.4 | -3.3 | 1.0 | 21.5 | -8.6 | 2.8 | ·
SMILES | PPC-1+TRAIL kill | CF NFkB block | hiPSC survival | HIF-2a inh | C8 TRAIL sens | KKLEB cytotox | CF NFkB conf
COc1ccc(N2CCN(S(=O)(=O)c3cc4c(cc3C)N(C(C)=O)CCO4)CC2)cc1 | · | 10.6 | -0.4 | 7.4 | -10.1 | -8.3 | ·
O=c1[nH]c(CN2CCN(S(=O)(=O)/C=C/c3ccccc3)CC2)nc2ccccc12 | 25.7 | -2.5 | 1.4 | 12.8 | 18.2 | -3.8 | ·
Cc1ccsc1/C=N/NC(=O)c1nnn(-c2nonc2N)c1-c1ccccc1 | · | 40.5 | 0.8 | -9.5 | 7.9 | -19.8 | ·
C/C(=N/NC(=O)c1cccs1)c1ccc(NC(=O)COc2ccc(Cl)cc2)cc1 | 25.4 | 59.0* | -0.8 | -0.3 | 41.3 | -41.1 | 77.8*
CC(=O)C[C@@H](O)CC(=O)[C@@H]1OC(=O)CCCCCc2ccccc21 | · | 0.8 | -1.5 | 7.9 | -7.0 | 16.9 | ·
COc1ccc(CCNC(=O)C2CCCN(S(C)(=O)=O)C2)cc1 (configuration not stated) | · | 9.7 | 0.1 | 7.4 | 8.2 | 3.8 | ·
CC1CCCCN1c1ncnc(N)c1[N+](=O)[O-] (configuration not stated) | 9.5 | 73.8* | -0.1 | 13.9 | -12.7 | 0.0 | 64.2*
COc1ccc(-c2csc(/C(C#N)=C\c3ccc(O)c([N+](=O)[O-])c3)n2)cc1OC | 4.2 | 79.3* | 0.4 | -50.7 | 1.0 | -1.8 | 79.8*
O=C(Nc1ccc(F)cc1)Nc1ccc(N2CCCC2)c(S(=O)(=O)Nc2ccccc2Cl)c1 | 7.7 | 60.2* | -0.9 | -14.8 | 24.8 | -16.0 | 70.6*
Cc1cnc(NC(=O)CCCc2nc3ccccc3s2)s1 | 6.9 | 83.6* | -2.5 | -42.5 | 6.8 | 16.0 | 88.6*
CCN(CCCc1ccccc1)CCCc1ccccc1 | 16.0 | 53.6* | 0.6 | -10.7 | 14.4 | 31.6 | 4.3
CCN(CC)c1ccc(CNc2nc3ccccc3n2CCN2CCCCC2)cc1 | 15.5 | 55.0* | 0.4 | 1.1 | 19.4 | -44.7 | 36.8
c1ccc(-c2cc(-c3nc4ccccc4[nH]3)c3ccccc3n2)cc1 | 31.4 | 56.3* | -0.5 | -59.2 | -4.1 | -8.1 | -86.6
CC(NC(=O)CN1C(=O)NC2(CCCC2)C1=O)c1ccc(Cl)cc1Cl (configuration not stated) | · | 6.6 | 11.1 | -6.4 | -11.9 | 7.2 | ·
c1ccc(C2[C@H]3CN(Cc4cccnc4)[C@H](c4ccccc4)C34CC2(c2ccccc2)C4)cc1 (some centres not stated) | -4.0 | 53.4* | -0.4 | -19.4 | 24.3 | -19.0 | 4.8
CN1CCN(C(c2ccccn2)c2cc(Cl)c3cccnc3c2O)CC1 (configuration not stated) | 25.4 | 22.3 | -0.8 | 20.3 | 2.0 | -32.0 | ·
O=C(O)c1ccc(N=NNc2cccc([N+](=O)[O-])c2)cc1 | -9.9 | 6.4 | 0.4 | -162.1 | -11.5 | 0.1 | ·
OCCN1CCN(c2ncnc3ccc(Br)cc23)CC1 | 11.8 | 53.1* | -0.1 | 27.5 | 12.1 | -8.8 | 67.0*
